Calls of active or inactive are those of the source. The calls were made as follows: active = hit-call score of the fitted dose curve at least 0.9, where 1 is the maximum; inactive = score below 0.9.
Read-out: not listed separately
Assay: CEETOX_H295R_PROG: CeeTox H295R High-throughput Steroidogenesis Assay for Progesterone (PROG) (AID 2283442);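 as to AC50: human H295R adrenal cells primed with 10 µM forskolin before dosing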
Conditions: actives raise or lower the signal
Outline: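 Progesterone read-out: HPLC-MS/MS on MTBE extracts of conditioned medium after 48 h chemical exposure of forskolin-primed (10 uM, 48 h) H295R cells. Gain or loss of signal was fitted relative to DMSO baseline.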

Question: Which outcome does the source give for `CC(C)(O)c1ccc(CNC(=O)c2cccnc2Oc2ccc(F)cc2)cc1` here?
Answer: inactive

Question: For `O=C1NC(=O)C(c2ccccc2)(c2ccccc2)N1`, which outcome is on record?
Answer: inactive

Question: Which outcome does the source give for `O=C(O)CN(CC(=O)O)CC(=O)O` here?
Answer: inactive

Question: For `Nc1nc(Cl)nc2c1ncn2[C@H]1C[C@H](O)[C@@H](CO)O1`, which AC50 is on record?
Answer: 128 nM (active)

Question: For `O=C1c2c(O)cccc2Cc2cccc(O)c21`, which outcome is on record?
Answer: inactive

Read-out: Tumor necrosis factor receptor superfamily member 6 (Homo sapiens) (UniProt P25445)
Assay: LTEA_HepaRG_FAS: Life Technologies and Expression Analysis (LTEA) Assay for Fas cell surface death receptor (FAS) using HepaRG (AID 2283447)
Conditions: mRNA level, 48 h; actives raise or lower the signal
Outline: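 FAS transcript level was measured by TaqMan qRT-PCR against three housekeeping genes after 48 h chemical exposure. Cells were HepaRG, 0.5% DMSO vehicle, with a top concentration of 100 uM and half-log dilutions over eight points, in duplicate.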

Question: With `CC(=O)OC1CC(C)OC(C)O1` (centres undefined) as the molecule, how does the outcome read?
Answer: inactive

Question: Which outcome does the source give for `CC(=O)O` here?
Answer: inactive

Question: With `CN(C)C(=O)NC1(c2ccccc2)CCN(CC[C@@]2(c3ccc(F)c(F)c3)CN(C(=O)c3ccccc3)CCO2)CC1` as the molecule, how does the outcome read?
Answer: inactive

Question: Which outcome does the source give for `CC(=O)S[C@H](C(=O)N[C@H]1Cc2ccccc2[C@H]2CCC[C@@H](C(=O)O)N2C1=O)C(C)C` here?
Answer: inactive

Question: For `CC(C)(O)c1ccc(CNC(=O)c2cccnc2Oc2ccc(F)cc2)cc1`, which outcome is on record?
Answer: inactive

Question: For `O=C1NC(=O)C(c2ccccc2)(c2ccccc2)N1`, which outcome is on record?
Answer: inactive

Question: With `Cc1occc(=O)c1O` as the molecule, how does the outcome read?
Answer: inactive

Question: Which outcome does the source give for `Cn1cnc2c1c(=O)[nH]c(=O)n2C` here?
Answer: inactive

Question: Which outcome does the source give for `CC(C)COC(=O)CCCCC(=O)OCC(C)C` here?
Answer: inactive

Question: For `CCCC(=O)O`, which outcome is on record?
Answer: inactive

Question: For `O=C(O)CN(CC(=O)O)CC(=O)O`, which outcome is on record?
Answer: inactive

Question: Which outcome does the source give for `CCCCOC(=O)CCCCC(=O)OCCCC` here?
Answer: inactive

Question: For `c1ccc2occc2c1`, which outcome is on record?
Answer: inactive

Question: With `COC(=O)[C@H]1[C@H]2C[C@@H]3c4[nH]c5cc(OC)ccc5c4CCN3C[C@H]2C[C@@H](OC(=O)c2cc(OC)c(OC)c(OC)c2)[C@@H]1OC` as the molecule, how does the outcome read?
Answer: inactive

Question: Which outcome does the source give for `COC(=O)CCCC(=O)OC` here?
Answer: inactive

Question: With `Nc1nc(Cl)nc2c1ncn2[C@H]1C[C@H](O)[C@@H](CO)O1` as the molecule, how does the AC50 read?
Answer: 209 nM (active)

Question: For `O=NO`, which outcome is on record?
Answer: inactive

Question: Which outcome does the source give for `NC=O` here?
Answer: inactive

Question: Which outcome does the source give for `O=C(O)c1[nH]n(-c2ccc(S(=O)(=O)O)cc2)c(=O)c1N=Nc1ccc(S(=O)(=O)O)cc1` here?
Answer: inactive

Question: For `OCC(O)CO`, which outcome is on record?
Answer: inactive

Question: For `CCc1cc(C2=C(C(=O)O)N(c3ccccc3C(F)(F)F)S(=O)(=O)c3ccccc32)cc2c1OCO2`, which AC50 is on record?
Answer: 50000 nM (active)

Question: For `CCCC[C@H]1CN(CC2CCOCC2)C(=O)OC12CCN(C1(C)CCN(C(=O)c3c(C)ncnc3C)CC1)CC2`, which outcome is on record?
Answer: inactive

Question: Which outcome does the source give for `CC(=O)OCC(COC(C)=O)OC(C)=O` here?
Answer: inactive

Question: Which outcome does the source give for `O=C1c2c(O)cccc2Cc2cccc(O)c21` here?
Answer: inactive

Question: With `CN(C)CCCN1c2ccccc2Sc2ccc(Cl)cc21` as the molecule, how does the outcome read?
Answer: inactive

Question: With `CC(N)=O` as the molecule, how does the outcome read?
Answer: inactive

Question: Which outcome does the source give for `CC(C)c1cccc(C(C)C)c1` here?
Answer: inactive

Question: Which outcome does the source give for `COC(=O)CCC(=O)OC` here?
Answer: inactive

Question: With `CC(=O)CC(c1ccccc1)c1c(O)c2ccccc2oc1=O` (centres undefined) as the molecule, how does the outcome read?
Answer: inactive

Source: PubChem BioAssay (EPA / NIEHS)
